Data as given in PubChem BioAssay (NCI).
The panel holds about 83,000 compounds, 20% with a hit somewhere; the sample as a whole holds those more often.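 In brief: 96-well plates, 48 h treatment, single concentration, percent growth endpoint.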 Values without a mark were called inactive. Active and inactive are the calls of the source. Rule for the calls: active = growth percent below 10; inactive = the rest.

tested on: MDA-MB-468 breast; assay: NCI-60 one-dose screen, 48 h (100 = growth as untreated, 0 = no growth, -100 = all killed); settings: 10 µM unless noted

| SMILES | growth |
| --- | --- |
| Cc1ccccc1NC1CC(=O)N(c2ccc(Cl)cc2Cl)C1=O (centres undefined) | 105% |
| N#C/C(=N\Nc1ccc(Cl)cc1)C(=O)Nc1cc(-c2ccccc2)nn1-c1ccccc1 | 7.6% (active) |
| CN1CCN(Cc2ccc(NC(=O)c3cncc(C#Cc4cnc5ccc(OCC(F)F)nn45)c3)cc2C(F)(F)F)CC1 | -65.5% (active) |
| O=C(NNC(=S)Nc1ccccc1)c1ccncc1 | 122% |
| CC1(C)CC2(C)CC(=O)C1C(C(=O)O)C2C(=O)O (centres undefined) | 114% |
| Cc1cccc([N+](=O)[O-])c1I | 104% |
| O=C1Cc2ccccc2C(=O)O1 | 112% |
| CCCCCCCOc1cccc(/C=C2/C(=O)N=C3SCCCN32)c1 | 56.8% |
| Nc1c(C(=O)Nc2cccc3ccccc23)sc2nc3c(cc12)CCCCC3 | 37.1% |
| COc1ccc(/C=C2/CN(C(=O)c3ccc(C)cc3)C/C(=C\c3ccc(OC)cc3)C2=O)cc1 | 74.1% |
| C#C[C@]1(O)CC[C@H]2[C@@H]3CC=C4c5sc(-c6ccc7c(c6)OCO7)nc5CC[C@]4(C)[C@H]3CC[C@@]21C | 51.5% |
| O=C(c1nc2ccccc2[nH]1)C1C(c2ccc(Cl)cc2)C2CC3CCCC[C@H]3N2[C@@]12C(=O)Nc1cc(Cl)ccc12 (some centres undefined) | 12.1% |
| O=S(=O)(Nc1ccc(-c2nc(-c3cccc(OCCN4CCOCC4)c3)c(-c3ccnc(Br)c3)[nH]2)cc1)c1ccccc1 | 1.46% (active) |
| O=c1[nH]c(-c2ccc(Cl)cc2)nc2sc3c(c12)CCCC3 | 82.2% |
